# Assay outcomes (PubChem)
# Autofluor counter: compound fluorescence in toxin protease inhibitor counterscreen | fluorescence intensity (concentration not given with the values) | hit rate 3.1% among 360,000 | compound autofluorescence counterscreen, microsphere flow cytometry; hits give high values; in the data active = fluorescence intensity above about 16000; inconclusive = no clear call, values can overlap the other calls
# GDH-TPI counter: counter-screen for M. tuberculosis FBA inhibitors: GDH-TPI coupled enzymes | hit rate 1.2% among 360,000 | inhibition, % at 4.8 µM | GDH-TPI coupled enzyme counterscreen, NADH absorbance | AID 588335; in the data active = inhibition above about 30%;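 note: 0% = DMSO wells and 100% = wells lacking the enzyme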
# BoNT-A LC inh2: inhibitors of Botulinum neurotoxin A light chain protease | AID 588499 | inhibition, % at 10 µM | multiplex microsphere protease substrate cleavage, flow cytometry | hit rate 0.17% among 360,000; note: plate controls were buffer without enzyme for full effect and enzyme alone for no effect
# BoNT F protease: BoNT F light chain protease inhibition | Multiplex microsphere protease cleavage assay, flow cytometry | hit rate 0.22% among 360,000 | inhibition, % at 10 µM; in the data active = inhibition above about 35%, passing the limit was not always enough; inconclusive = no clear call, values can overlap the other calls; note: plate controls were buffer without enzyme for full effect and enzyme alone for no effect
# Mtb FBA inh: Mtb fructose-bisphosphate aldolase inhibition; inhibition, % at 1 µM; purified M. tuberculosis FBA, fluorescence read-out; hit rate 2.3% among 360,000; in the data active = inhibition above about 27%;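 note: 0% = vehicle and 100% = reference inhibitor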
# Anthrax LF prot: anthrax lethal factor protease inhibition | inhibition, % at 10 µM | multiplex microsphere protease cleavage assay, LF | P15917 | AID 588501 | hit rate 0.12% among 360,000; note: plate controls were buffer without enzyme for full effect and enzyme alone for no effect
# Target sequence (P15917 whole entry, looked up): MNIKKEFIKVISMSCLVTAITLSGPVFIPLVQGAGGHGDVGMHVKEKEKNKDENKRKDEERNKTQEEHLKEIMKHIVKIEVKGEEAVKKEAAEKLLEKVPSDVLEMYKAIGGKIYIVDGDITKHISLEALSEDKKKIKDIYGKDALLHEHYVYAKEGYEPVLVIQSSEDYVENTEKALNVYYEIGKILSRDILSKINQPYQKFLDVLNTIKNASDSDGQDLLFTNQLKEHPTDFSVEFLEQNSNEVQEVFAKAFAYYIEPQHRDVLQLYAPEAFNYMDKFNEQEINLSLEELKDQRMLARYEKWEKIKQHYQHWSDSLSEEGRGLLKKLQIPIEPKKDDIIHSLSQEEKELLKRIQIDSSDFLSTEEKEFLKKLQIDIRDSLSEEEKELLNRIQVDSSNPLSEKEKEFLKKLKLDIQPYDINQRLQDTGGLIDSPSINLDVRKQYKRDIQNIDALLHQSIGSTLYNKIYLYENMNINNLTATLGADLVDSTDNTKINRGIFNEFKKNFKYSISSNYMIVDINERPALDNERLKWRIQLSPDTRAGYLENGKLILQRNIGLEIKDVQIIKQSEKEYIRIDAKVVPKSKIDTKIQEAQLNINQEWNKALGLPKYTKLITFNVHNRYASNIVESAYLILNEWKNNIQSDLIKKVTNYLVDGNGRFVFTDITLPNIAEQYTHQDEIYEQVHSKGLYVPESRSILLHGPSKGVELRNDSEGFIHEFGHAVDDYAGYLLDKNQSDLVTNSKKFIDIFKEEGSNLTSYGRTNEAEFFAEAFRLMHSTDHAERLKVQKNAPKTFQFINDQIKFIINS
# BoNT-A LC CP1: inhibitors of Botulinum neurotoxin A light chain protease; multiplex microsphere protease assay, flow cytometry; inhibition, % at 10 µM; AID 602139; shares compounds with BoNT F protease; hit rate 3% among 720; in the data active = inhibition above about 32%
# BoNTF LC inh 1: BoNT/F light chain protease inhibition; shares compounds with BoNT F protease; multiplex microsphere protease cleavage assay, flow cytometry; inhibition, % at 10 µM; 720 tested, under 10 active; AID 602140; call rule not given here
# Anthrax LF CP1: Bacillus anthracis lethal factor protease inhibition. shares compounds with BoNT F protease. 720 tested, under 10 active. inhibition, % at 10 µM. multiplex microsphere protease cleavage assay, LF; call rule not given here
# Starred values were filed as active, the others as inactive; i = inactive; ? = inconclusive; · = no result given. Only some compounds are listed: those with a hit (about 6.6% of all), similar ones and a draw of the others. Cut-off read from the data, not from the text of the source, unless noted: active = inhibition above about 30%; inconclusive = no clear call, values can overlap the other calls; inactive = below that.
SMILES,Autofluor counter,GDH-TPI counter,BoNT-A LC inh2,BoNT F protease,Mtb FBA inh,Anthrax LF prot,BoNT-A LC CP1,BoNTF LC inh 1,Anthrax LF CP1
CCn1c(=O)n(CC)c2cc(S(N)(=O)=O)c(C)cc21,7485,5.8,8.2,44.0*,0.7,7.1,0.6,-3.3,-2.6
O=C(CSc1nncn1-c1ccccc1)c1c[nH]c2ccccc12,4658,6.3,52.9*,-13.7,0.8,14.7,9.5,-13.6,11.5
CC(C)=CC1C(C(=O)NCCOc2ccccc2)C1(C)C (configuration not stated),3785,-6.9,0.9,35.4*,-0.4,-5.7,-0.2,-5.9,-1.2
COc1ccc([C@@H](O)[C@@H](N)c2ccccc2)cc1,3097,3.9,0.4,?,3.3,38.4*,0.0,1.1,0.6
CC(C)n1nc(C(=O)Nc2cccc(S(=O)(=O)N3CCOCC3)c2)c2ccccc2c1=O,3108,13.7,0.2,-3.1,-1.1,-7.4,·,·,·
COc1ccc(-c2oc(=O)n(C)c2-c2ccc(OC)cc2)cc1,2904,2.5,7.3,90.4*,10.6,7.3,-0.1,-5.6,-3.5
COc1ccc(/C=N/NC(=O)c2nc(-c3ccccc3)cc(-c3ccccc3)n2)cc1OC,3398,12.4,0.1,-10.4,-0.6,-0.6,·,·,·
O=S(=O)(Nc1cc2nc3ccccc3nc2n1Cc1ccccc1)c1ccc(Cl)cc1,2849,8.1,32.8*,-10.8,12.2,9.1,14.2,-0.9,4.4
COc1ccc(CNC(=O)CN(C(=O)CCC(=O)Nc2ccccn2)c2cc(C)ccc2C)cc1,3145,6.0,-1.7,-6.8,1.7,31.6*,0.7,-4.1,4.8
COc1cccc(O)c1CN1CCC(n2nccc2NC(=O)c2ccc3c(c2)OCO3)CC1,6942,-2.0,-2.8,-1.5,0.9,2.0,·,·,·
CS(=O)(=O)N(CC(=O)Nc1ccccc1)Cc1ccc(Cl)cc1,11059,8.3,0.5,-1.9,0.4,-3.7,·,·,·
CC(C)c1ccc(OCC(=O)Nc2ccncc2)cc1,3498,1.7,1.1,42.8*,1.0,14.8,-1.5,-1.4,4.9
COc1ccc(CNC(=O)c2cc3ccccc3oc2=O)cc1,3739,14.7,-2.9,1.0,3.4,-10.8,·,·,·
C=CCSc1nc(-c2ccc3c(c2)OCO3)cc(C(F)(F)F)c1C#N,10622,2.7,30.7*,16.7,2.1,16.2,3.8,-1.0,4.1
CCCCNC(=O)CNC(=S)N(Cc1ccccc1F)C1CCCCC1,4482,10.6,-0.8,-7.3,1.2,2.0,·,·,·
COc1ccc(CNC(=O)CN2C(=O)COc3ccc(S(=O)(=O)N4CCCC4)cc32)cc1,5784,-0.8,52.6*,-2.4,3.4,2.1,0.3,2.0,-0.3
Cc1ccc(C(=O)Nc2ccc(O)cc2C(=O)O)cc1,8453,14.1,3.7,33.4,0.0,1.8,3.1,0.9,-4.0
CC(C)(C)OC(=O)N1CCCC1C(=O)N1CCCC1C(=O)N1CCCC1C(=O)O (configuration not stated),2817,7.6,-0.1,0.7,-1.6,-0.7,·,·,·
COC(=O)c1ccc2nc(C3CCCCC3)c3c(c2c1)CCC3,4243,-1.4,-0.1,-6.4,2.3,-0.4,·,·,·
COCC(C)NS(=O)(=O)c1ccc(C(=O)NCCCn2ccc3ccccc32)cc1 (configuration not stated),3119,-6.2,-0.2,15.1,-2.6,-1.1,1.6,-7.7,2.9
O=C(CCSc1ccccn1)Nc1ccc(Br)cc1,2146,4.4,4.4,47.2*,-1.2,0.3,-0.6,-7.4,-0.3
Cc1cccc2cc(C(c3nnnn3C3CCCC3)N3CCOCC3)c(=O)[nH]c12 (configuration not stated),21873*,16.5,?,-1.5,2.0,0.3,-3.0,-5.2,-3.6
COc1ccc(-c2cc(-c3cccs3)nc3sc(C#N)c(N)c23)cc1,2358,3.7,40.2*,7.8,12.7,15.8,12.2,-0.6,2.3
CCCC(C(=O)N(C)CC(=O)Nc1ccc(N2CCOCC2)cc1)c1ccccc1 (configuration not stated),5573,4.2,-0.9,-2.3,-2.5,-3.5,·,·,·
COc1ccc(/C(C)=N/NC(=O)CNC(=O)c2ccco2)c(OC)c1,5441,0.0,-1.5,1.0,-0.6,-0.3,·,·,·
SMILES,Autofluor counter,GDH-TPI counter,BoNT-A LC inh2,BoNT F protease,Mtb FBA inh,Anthrax LF prot,BoNT-A LC CP1,BoNTF LC inh 1,Anthrax LF CP1
Cc1ccc(NC(=O)CCCCCC2NC(=O)NC2C)cc1 (configuration not stated),3319,-7.8,9.5,71.4*,0.6,0.1,4.8,-0.4,-8.0
CN(CC(=O)Nc1ccccc1Cl)CC(=O)N1CCc2ccccc21,?,-7.3,-3.2,-7.6,-2.8,-4.1,·,·,·
CS(=O)(=O)N1CCc2cc(C(=O)Nc3ccc(O)cc3)ccc21,4162,3.1,1.2,55.7*,1.7,-8.7,-0.2,-7.3,-2.6
Cc1cc(S(=O)(=O)NCc2ccc(N3CCN(C)CC3)cc2)c(C)s1,5925,12.6,1.1,3.6,2.3,-4.7,·,·,·
Clc1ccccc1N1CCN(Cc2ccco2)CC1,3623,3.4,2.0,50.3*,3.0,17.1,-1.2,-3.0,-2.3
COc1ccc(NC(=O)C/C(C)=N/NC(=O)C(=O)NC2CCCCC2)c(OC)c1,2423,1.6,-1.1,6.6,-2.4,1.6,·,·,·
CCN(CC)c1ccc(C=C2C(=O)NC(=S)NC2=O)cc1,4317,19.3,-3.8,-5.7,0.3,3.2,·,·,·
Cc1ccc(CNC(=O)Cn2c(=O)c3sccc3n(Cc3ccc([N+](=O)[O-])cc3)c2=O)cc1,2525,3.3,-0.7,3.4,-2.9,-2.2,·,·,·
O=C(c1ccccc1)N1CCN(Cc2cccc(Oc3ccccc3)c2)CC1,2577,9.9,3.5,38.2*,0.8,-0.4,-1.4,-1.9,0.9
COC(=O)c1ccccc1NC(=O)CSc1nnc(-c2ccc(OC)cc2)n1C,·,5.0,·,·,2.5,·,·,·,·
Cc1nn(C)c(C)c1NC(=O)CC12CC3CC(CC(C3)C1)C2,2609,11.8,-0.5,-0.8,0.0,-3.1,·,·,·
CC1(C)CNC(=O)c2sc(N3CCCCC3)nc2C1,9563,10.1,0.5,7.8,-0.9,-5.9,·,·,·
COc1cccc2sc3cc(C#Cc4ccccn4)ccc3c(=O)c12,2961,30.1,13.1,13.8,3.8,23.7,·,·,·
COc1ccc([C@H]2CC(=O)C[C@@H](CCn3cc(-c4ccccn4)nn3)O2)cc1,4668,·,0.2,5.1,·,-5.3,·,·,·
Cc1cc(C)nc(SCCn2c(N3CC(C)OC(C)C3)nc3c2c(=O)n(C)c(=O)n3C)n1 (configuration not stated),4142,-1.6,0.0,-2.1,2.2,1.4,·,·,·
COc1cccc(/C=C/c2ccncc2)c1OC,4691,9.2,1.4,30.7,2.9,1.2,1.4,0.1,3.9
